Screens: PubChem, National Center for Advancing Translational Sciences (NCATS)
Compounds with a hit are over-represented: about 6.2% of the library has one in this group of screens.
Marburg entry inh: inhibitors of Marburg virus binding or cell entry | Marburg virus pseudotyped entry inhibition, cell reporter | Potency, µM (top dose mostly 37.8 µM), inactives show top-dose activity change, negative = inhibition, hits mostly inhibitors | 1.8% of 300,000 active; calls by dose curve; tested in HEK293 cells; also: potency is read from the fitted curve at half-maximal effect
HCMV antiviral: blocks human cytomegalovirus replication; HFF cells, HCMV-luciferase reporter, 72 h; stronger effect = lower value; activity change, negative = inhibition, % at 57.5 µM; 4.5% of 410,000 active; in the data active = activity change below about -60%; inconclusive = no clear call, values can overlap the other calls; inactive = above about -39%
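Human foreskin fibroblasts infected with luciferase-reporter HCMV at MOI 1 PFU/cell, compounds at two doses. Luciferase measured 72 h post infection; normalized to buffer-only basal and Salinomycin (10uM) controls.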
FMDV antiviral: foot and mouth disease virus antiviral activity. FMDV antiviral cell-based qHTS. 1.2% of 410,000 active. Potency, µM (titrated, usually from 57.9 µM), for inactives: at the top dose activity change, negative = inhibition, usual class: inhibitors. AID 1159524; calls by dose curve; tested in HEK293T cells; also: read-out not given here; potency is read from the fitted curve at half-maximal effect; nearly all actives have a fitted effect of over 45% in size
LASV entry inh: blocks Lassa virus binding to or entry into cells. Lassa virus pseudotype entry inhibition, cell reporter. Potency, µM (titrated, usually from 37.9 µM), without a hit: top-dose activity change, negative = inhibition, usual class: inhibitors. 1.2% of 300,000 active. AID 540256; calls by dose curve; tested in HEK293 cells; also: potency is read from the fitted curve at half-maximal effect; nearly all actives have a fitted effect of over 50% in size
* hit, by the source's call; ! = repeats disagree; [ ] = another dose, or the depositor's remark. % is scaled to controls: 0 for no effect and ±100 for the full control effect.

COc1ccc(NC(=S)Nc2ncccc2C)c(OC)c1 was read as Marburg entry inh -29%, HCMV antiviral -63* and LASV entry inh -39%.
CN(C)C(CNC(=O)Cc1c(Cl)cccc1Cl)c1ccccc1 (configuration not stated) was read as Marburg entry inh inconclusive, HCMV antiviral -39, FMDV antiviral 2% and LASV entry inh 15%[46.1 µM].
For Oc1ccc(/C=N\Nc2nncc(-c3ccccc3)n2)cc1 the results were HCMV antiviral -66* and FMDV antiviral -6%.
Screening Cc1cc(NC(=O)CCS(=O)(=O)c2nc(-c3ccccc3)cc(C(F)(F)F)n2)no1 returned Marburg entry inh inconclusive, HCMV antiviral -104*, FMDV antiviral 25µM* and LASV entry inh inconclusive.
`Cc1cccc(N2CCN(C(=S)c3ccc([N+](=O)[O-])cc3)CC2)c1` gave Marburg entry inh -12%, HCMV antiviral -63*, FMDV antiviral -11% and LASV entry inh -21%.
Screening [N-]=[N+]=NC1C[C@H](n2ccc(=O)[nH]c2=O)O[C@@H]1CO (some centres not stated) returned Marburg entry inh -3%, HCMV antiviral -66*, FMDV antiviral -19% and LASV entry inh -10%.
For CCOC(=O)C1=C(C)NC(C)=C(C(=O)OCC)C1c1cccc([N+](=O)[O-])c1 the results were HCMV antiviral 12 and FMDV antiviral inconclusive.
Screening Cc1ccc(C)c(C(=O)CSc2nc3ccccc3c(=O)[nH]2)c1 returned Marburg entry inh -23%[46.1 µM], HCMV antiviral -66*, FMDV antiviral 2% and LASV entry inh -13%.
For Cc1ccc(Nc2c(-c3ccc(O)cc3)nc3cccc(C)n23)cc1 the results were Marburg entry inh 2%[46.1 µM], HCMV antiviral 59, FMDV antiviral 17% and LASV entry inh -18%[46.1 µM].
For COc1ccc(NC(=O)c2ccc(C)cc2Cl)c([N+](=O)[O-])c1 the results were Marburg entry inh inconclusive, HCMV antiviral 34, FMDV antiviral 28% and LASV entry inh -1%.
`O=C(C1CCCN(S(=O)(=O)c2cccc3nsnc23)C1)N1CCN(c2cccc(Cl)c2)CC1` (configuration not stated) gave Marburg entry inh inconclusive, HCMV antiviral -86*, FMDV antiviral 11µM* and LASV entry inh inconclusive.
Screening CCn1cc(CNC(=O)c2ccc3nc(Cc4ccc(OC)cc4)oc3c2)cn1 returned Marburg entry inh -21%[46.1 µM], HCMV antiviral -65*, FMDV antiviral -19% and LASV entry inh -25%[46.1 µM].
Screening Cc1c(C(=O)N/N=C/c2ccc(Cl)cc2)[nH]c2ccc(Cl)cc12 returned HCMV antiviral -89* and FMDV antiviral 59%.
O=C(NCc1cccs1)C1CCCN1C(=O)Nc1cccc(F)c1 (configuration not stated) was read as Marburg entry inh 3%[46.1 µM], HCMV antiviral -1, FMDV antiviral 1% and LASV entry inh inconclusive.
Screening COC(=O)C[C@@H]1CC[C@H](NS(=O)(=O)c2ccccc2F)[C@@H](CO)O1 returned HCMV antiviral 6 and FMDV antiviral -4%.
COc1ccc(C(=O)Nc2cccc([N+](=O)[O-])c2)cc1Br was read as Marburg entry inh inconclusive, HCMV antiviral 46, FMDV antiviral -27% and LASV entry inh inconclusive.
COCNc1nc(OCC#N)nc(N(C)C)n1 was read as Marburg entry inh inconclusive, HCMV antiviral 85, FMDV antiviral 16% and LASV entry inh 13%.
Screening O=C(c1ccc(N2CCCC2=O)cc1)N1CCOCC1 returned Marburg entry inh 10%, HCMV antiviral 5, FMDV antiviral 10% and LASV entry inh 4%.
O=S(=O)(c1cccc(NC(=S)N2CCN(c3ccccc3F)CC2)c1)C(F)F was read as Marburg entry inh 0%, HCMV antiviral 25, FMDV antiviral 2% and LASV entry inh -15%.
`O=[N+]([O-])c1ccc(Sc2nc3ccccc3o2)c([N+](=O)[O-])c1` gave Marburg entry inh 16µM*, HCMV antiviral -107*, FMDV antiviral 35µM* and LASV entry inh -27%[14.3 µM].
O=C(NCc1cccc(Cl)c1)c1ccc2nc(N3CCOCC3)sc2c1 was read as HCMV antiviral -80* and FMDV antiviral -6%.
Screening O=C(Cc1cccs1)N1CCN(S(=O)(=O)c2cccc([N+](=O)[O-])c2)CC1 returned HCMV antiviral 35 and FMDV antiviral -9%.
Screening CC1(C(=O)O)CCCN1C(=O)c1cc2ccccc2s1 (configuration not stated) returned HCMV antiviral -10 and FMDV antiviral 4%.
For O=C(O)c1[nH]c2ccccc2c1C(c1ccccc1)c1c(C(=O)O)[nH]c2ccccc12 the results were HCMV antiviral 70 and FMDV antiviral 50%.
Screening COc1ccc(C(=O)NNC(=O)c2ccc3ccccc3n2)cc1 returned Marburg entry inh inconclusive, HCMV antiviral -88*, FMDV antiviral -21% and LASV entry inh inconclusive.
`N#Cc1ccc(C(=O)Nc2ccc3c(c2)N(C2CCCC2)C(=O)c2ccccc2S3)cc1` gave HCMV antiviral -32, FMDV antiviral 0% and LASV entry inh inconclusive.
Screening Cc1cc(C)nc(NC(=S)Nc2cccc(F)c2)c1 returned Marburg entry inh 3%, HCMV antiviral -7, FMDV antiviral 26% and LASV entry inh 1%.
`COc1ccc(Cl)cc1NC(=O)COC(=O)C1=NNC(=O)CC1` gave Marburg entry inh 8%, HCMV antiviral -67*, FMDV antiviral -10% and LASV entry inh inconclusive.
For Cc1cc(C)c(C#N)c(SCc2nnc(-c3ccccc3)o2)n1 the results were Marburg entry inh 1.2µM*, HCMV antiviral -93*, FMDV antiviral inconclusive and LASV entry inh 1.2µM*.
`CC1CC(C(F)(F)F)n2ncc(C(=O)O)c2N1` (configuration not stated) gave Marburg entry inh -9%, HCMV antiviral 45, FMDV antiviral -23% and LASV entry inh 2%.
For Nc1nc(F)nc2c1ncn2[C@@H]1O[C@H](CO)[C@@H](O)[C@H]1O the results were HCMV antiviral -96* and FMDV antiviral inconclusive.
COc1ccc(C(=O)NN(C)c2nc(C(F)(F)F)nc3ccccc23)cc1 was read as Marburg entry inh inconclusive, HCMV antiviral -99*, FMDV antiviral -14% and LASV entry inh inconclusive.
`Cc1ccnc(NC(=O)Cc2ccc(-c3ccccc3)cc2)c1` gave HCMV antiviral -90* and FMDV antiviral 54%.
